Results reported in article PMC5540273 (PLoS ONE, 2017).

Legend:
Details in all cases: concentration: 1 μM, replicates: in singlicate; n = 1
RIPK2 = test system: RIPK2
RIPK4 = test system: RIPK4
RIPK5 = test system: RIPK5
ROCK1 = test system: ROCK1
ROCK2 = test system: ROCK2
ROS1 = test system: ROS1
[1] = test system: RPS6KA4(Kin.Dom.1-N-terminal)
[2] = test system: RPS6KA4(Kin.Dom.2-C-terminal)
[3] = test system: RPS6KA5(Kin.Dom.1-N-terminal)
[4] = test system: RPS6KA5(Kin.Dom.2-C-terminal)
[5] = test system: T1, RSK1(Kin.Dom.1-N-terminal)
T1 construct: gene RPS6KA1

[6] = test system: T2, RSK1(Kin.Dom.2-C-terminal)
T2 construct: gene RPS6KA1

[7] = test system: T3, RSK2(Kin.Dom.1-N-terminal)
T3 construct: gene RPS6KA3

[8] = test system: T4, RSK2(Kin.Dom.2-C-terminal)
T4 construct: gene RPS6KA3

[9] = test system: T5, RSK3(Kin.Dom.1-N-terminal)
T5 construct: gene RPS6KA2

[10] = test system: T6, RSK3(Kin.Dom.2-C-terminal)
T6 construct: gene RPS6KA2

[11] = test system: T7, RSK4(Kin.Dom.1-N-terminal)
T7 construct: gene RPS6KA6

[12] = test system: T8, RSK4(Kin.Dom.2-C-terminal)
T8 construct: gene RPS6KA6

S6K1 = test system: S6K1
SBK1 = test system: SBK1
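Further: KINOMEscan kinase panel screen.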

Compound	%Inh (RIPK2) [%]	%Inh (RIPK4) [%]	%Inh (RIPK5) [%]	%Inh (ROCK1) [%]	%Inh (ROCK2) [%]	%Inh (ROS1) [%]	%Inh [1] [%]	%Inh [2] [%]	%Inh [3] [%]	%Inh [4] [%]	%Inh [5] [%]	%Inh [6] [%]	%Inh [7] [%]	%Inh [8] [%]	%Inh [9] [%]	%Inh [10] [%]	%Inh [11] [%]	%Inh [12] [%]	%Inh (S6K1) [%]	%Inh (SBK1) [%]
Nc1ncnc2c1ncn2-c1cccc2ccccc12 [SKF-97184]	7	8	5	67	0	0	10	0	10	2	16	16	38	0	0	36	11	0	15	28
C[C@@H]1CC[C@H](C(=O)NC2CCCCC2)CN1c1cc(-c2ccc3c(N)n[nH]c3c2)nc(N)n1 [GSK2291363]	5	29	0	94.4	93.1	28	5	0	32	0	31	6	32	28	23	6	11	26	8	14
O=c1cc(N2CCOCC2)nc2n(Cc3ccc(F)c(Cl)c3)ccn12 [GSK2297099]	0	27	0	0	0	0	4	0	16	27	19	10	0	0	27	0	0	11	0	0
Nc1ncnc2c1ncn2-c1cccc(F)c1 [SKF-97560]	100	29	26	38	28	4	0	45	0	3	31	0	23	0	9	0	21	0	36	25
COc1ccc(-c2coc3ccc(-c4nnc(SCc5cccc(C#N)c5)o4)cc23)cc1	12	16	12	0	24	18	0	13	29	0	16	24	9	0	16	18	26	24	2	0
COC(=O)c1c(-c2ccccc2)c2cc(C)ccc2c(=O)n1Cc1ccccc1	0	0	0	0	0	0	0	0	10	0	0	20	0	0	15	15	0	22	0	0
O=C(NCc1cccs1)c1cc(C(=O)c2c(Cl)cccc2Cl)c[nH]1 [GW823670]	8	0	0	45	0	0	22	0	0	15	16	13	2	0	0	18	0	0	7	0
OCCCNc1nccc(-c2c(-c3cccc(C(F)(F)F)c3)nn3cc(C(F)(F)F)ccc23)n1 [GW630813]	14	0	0	11	24	0	0	0	0	16	0	32	0	5	0	0	0	89	1	0
COc1ccc(-n2cnc3c(N)ncnc32)cc1 [SKF-97236]	15	9	10	5	20	0	12	0	15	0	0	0	11	22	9	0	9	36	9	13
COc1cc2ncn(-c3cc(OCc4ccc(S(C)(=O)=O)cc4)c(C(N)=O)s3)c2cc1OC [GW869979]	0	35	3	45	32	0	0	38	0	14	1	0	26	0	0	7	27	6	19	37
CCC(=O)c1c(-c2ccccc2)c2cc(Cl)ccc2c(=O)n1Cc1cc(S(C)(=O)=O)n(CCC(C)(C)O)n1	14	0	3	16	0	14	3	12	20	1	0	0	9	0	11	5	39	23	0	0
Cc1ccc(-c2ccc3c(ccc4sc5c(c43)NC[C@@H](C)N=C5N(C)C)n2)cn1	0	0	0	0	0	0	0	0	0	0	0	0	0	0	0	0	0	0	0	0
